Source: PubChem (several laboratories)
CYP2C9 act: CYP2C9 (human) activation; P11712; recombinant CYP2C9, luciferin-H conversion, luminescence; hits give high values; factor 1 = untreated enzyme, 0 = blocked; 96,000 tested, 1.4% active; activation factor at 5 µM;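 active = activation factor of 2 or more for CYP2C9 at a 5 µM dose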
Target sequence (P11712 whole entry, looked up): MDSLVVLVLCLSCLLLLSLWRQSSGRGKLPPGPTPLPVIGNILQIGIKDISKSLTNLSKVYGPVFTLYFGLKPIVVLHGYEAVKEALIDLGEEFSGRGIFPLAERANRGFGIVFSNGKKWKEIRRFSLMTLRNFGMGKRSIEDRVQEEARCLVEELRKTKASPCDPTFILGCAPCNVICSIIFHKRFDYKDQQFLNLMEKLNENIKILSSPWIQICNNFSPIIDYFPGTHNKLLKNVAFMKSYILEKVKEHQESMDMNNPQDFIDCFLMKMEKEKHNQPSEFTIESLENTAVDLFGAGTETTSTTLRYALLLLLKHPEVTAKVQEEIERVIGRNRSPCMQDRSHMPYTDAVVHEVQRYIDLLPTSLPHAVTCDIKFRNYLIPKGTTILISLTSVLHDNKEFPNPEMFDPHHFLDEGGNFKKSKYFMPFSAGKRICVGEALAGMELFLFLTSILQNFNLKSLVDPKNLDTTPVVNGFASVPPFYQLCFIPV
CYP2C9 inhib: inhibitors of human CYP2C9 | P11712 | CYP2C9 Supersomes, luciferin-H conversion, luminescence | inhibition, % at 5 µM | 96,000 tested, 20% active | AID 777;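 active = blocking of liver enzyme CYP2C9 beyond about 50% at 5 µM, limit read from the data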
CYP2C19 activ: activators of human cytochrome P450 2C19; AID 1025; recombinant CYP2C19, luciferin-H EGE luminescence; hits give high values; 0 = fully inhibited enzyme, 1 = untreated enzyme; P33261; activation factor at 5 µM; 96,000 tested, under 10 active;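 active = activation factor of at least 2 at 5 µM in the primary screen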
CYP2C19 inh: human CYP2C19 inhibition. inhibition, % at 5 µM. P33261. 96,000 tested, 21% active. CYP2C19 Supersomes, luciferin-H EGE luminescence, 30 min. AID 778;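 active = CYP2C19 inhibition above a set limit at 5 µM in the primary screen, cut at about 50% in these data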
E-sel TNF inh: TNF alpha driven E-selectin expression inhibition. inhibition, % at 2 µM. HUVEC TNFa-induced E-selectin immunofluorescence, high content. 120,000 tested, 0.71% active. AID 1246;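 active = inhibition above the batch mean plus 3 SD, and confirmed as a hit on visual image review, cut at about 43% in these data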
cytoskel mod: alters cytoskeleton assembly in HUVEC cells; HUVEC TNFa F-actin phalloidin imaging, high content; inhibition, % at 2 µM; 91,000 tested, 0.18% active;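 active = inhibition above the batch mean plus 3 SD and confirmed as a hit by visual image inspection, cut at about 30% in these data, passing the limit was not always enough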
Hits are given with their value; n = inactive; x = no result shown. A selection: hits, their analogues and other compounds. The true share with any hit is near 22%.

SMILES | CYP2C9 act | CYP2C9 inhib | CYP2C19 activ | CYP2C19 inh | E-sel TNF inh | cytoskel mod
O=C1N=C(N2CCN(c3ccccc3)CC2)S/C1=C\c1cn[nH]c1-c1ccccc1 | x | x | x | x | n | x
Cc1ccc(S(=O)(=O)N(CC(O)CN2CCOCC2)c2cc(Cl)ccc2Cl)cc1 (stereo not drawn) | n | n | n | 54 | n | n
O=C(CSc1ccc(-c2cccc([N+](=O)[O-])c2)nn1)NC1CCCC1 | x | x | x | x | n | x
CN(C)c1nc(NCc2ccccc2)nc(N/N=C/c2ccc3c(c2)OCO3)n1 | x | x | x | x | n | x
O=C(Nc1ccccc1N1CCCC1)c1ccc(Br)o1 | n | 53 | n | 57 | n | n
Cc1cnc(NC(=O)COc2ccccc2)s1 | n | n | n | 66 | x | x
Nc1ccc(OCc2ccccc2)cc1 | x | x | x | x | n | n
Cc1ccc(NC(=O)C(SCC(=O)O)c2ccccc2)cc1C (stereo not drawn) | n | n | n | n | n | n
O=C1COc2ccc(C(=O)c3ccccc3C(=O)NCc3ccccc3)cc2N1 | n | n | n | 75 | x | n
CCCNC(=O)c1ccccc1NC(=O)CN(c1ccccc1OCC)S(C)(=O)=O | n | 58 | n | n | n | n
CCOC(=O)C1CCCN(C(=O)c2ccccc2Oc2ccccc2)C1 (stereo not drawn) | n | 99.4 | n | 86.6 | n | n
CC1(C)Cc2c(sc3nnn(Cc4ccccc4)c(=O)c23)CO1 | x | x | x | x | n | x
NC(=O)CSc1nnc(COc2ccccc2)n1C1CCCCC1 | n | 56 | n | 80 | n | n
COc1cccc(-n2c(SCC(=O)N3c4ccccc4CC3C)nnc2-c2ccco2)c1 (stereo not drawn) | n | 91.9 | n | 79.6 | n | n
O=C(CCC(=O)N(CC(=O)NC1CCCCC1)c1ccc2c(c1)OCO2)Nc1ccccn1 | n | n | n | n | n | x
COc1ccc(/C(N)=N/OC(=O)c2ccc3c(c2)OCO3)cc1OC | n | n | n | n | n | n
CCCCN1C(=O)C(CC(=O)NCC)SC1=Nc1ccccc1 (stereo not drawn) | x | x | x | x | n | n
CN(CC(=O)Nc1ccc(F)c(Cl)c1)S(=O)(=O)c1cccc2nsnc12 | x | x | x | x | n | n
COC(=O)CC1=C(C(=O)OC)C(c2ccncc2)C(C#N)=C(N)O1 (stereo not drawn) | n | 80.3 | n | 79.5 | n | n
O=C(Nc1ccccc1C(F)(F)F)N1CCN(C(c2ccccc2)c2ccccc2)CC1 | n | n | n | n | n | n
COc1cccc(/C=N/NC(=O)CC(=O)NCCc2ccccc2)c1OC | x | x | x | x | n | x
Cc1ccc(S(=O)(=O)Cc2ccc(C(=O)NCc3ccc4c(c3)OCO4)o2)cc1 | n | 98 | n | 84 | n | x
CCn1cc(C(=O)N2CCCc3ccccc32)c2cc(OC)c(OC)cc2c1=O | n | n | n | 56 | x | n
COc1ccc(/C=N/n2c(N)c(S(=O)(=O)c3cccs3)c3nc4ccccc4nc32)cc1OC | n | 77 | n | n | n | n
O=C(Nc1cccnc1)c1ccc(S(=O)(=O)N2CCCCCC2)cc1 | n | 73.0 | n | 62.2 | n | x
SMILES | CYP2C9 act | CYP2C9 inhib | CYP2C19 activ | CYP2C19 inh | E-sel TNF inh | cytoskel mod
CCOc1cc(/C=C2/N=C(C)C(C(=O)OC)=C2O)ccc1O | x | x | x | x | n | x
COC(=O)c1cccc(S(=O)(=O)N2CCCCC2)c1 | n | n | n | 58.2 | x | n
COc1cccc(C(c2sc3nc(C)nn3c2O)N2CCc3ccccc3C2)c1 (stereo not drawn) | n | 53 | n | 78 | n | x
O=C(c1cccc(F)c1)N1CCN(Cc2ccco2)CC1 | n | n | n | 69 | x | n
CCCCCOC(=O)Cn1c(=O)oc2ccccc21 | n | n | n | 89.3 | n | x
Cc1ccc(C(=O)n2c(-c3ccccc3)cnc2SCC(=O)Nc2ccccc2)cc1 | x | x | x | x | n | x
CCN(CC(=O)Nc1c(C(=O)OC)[nH]c2ccccc12)c1ccc2c(c1)OCO2 | n | 70 | n | 50 | n | n
O=C(COC(=O)c1ccccc1Oc1ccccc1)NC1CC1 | x | x | x | x | n | x
COc1cc(-c2nnc3sc(C4CCCCC4)nn23)cc(OC)c1OC | n | 77 | n | 75 | n | n
CCn1c(COc2ccc(Cl)cc2)nnc1SCc1nc2ccccc2[nH]1 | n | n | n | n | n | n
Cc1cc(C)c(C)c(C(=O)CSc2nnc(C)c(=O)[nH]2)c1C | n | 94 | n | n | n | n
